Tests used:
Assay in all cases: log2 ratio of Biotin-Ahx-Ub-VS probe labelling (fragment/DMSO); higher = less target engagement (more negative = stronger competition), active = hit call of the paper (q ≤ 0.05, log2 ratio ≤ -1)
Details in all cases: compound concentration: 200 uM; treatment time: 3 h
[1] = target: T1, USP19 (UniProt O94966)
T1 sequence (whole entry): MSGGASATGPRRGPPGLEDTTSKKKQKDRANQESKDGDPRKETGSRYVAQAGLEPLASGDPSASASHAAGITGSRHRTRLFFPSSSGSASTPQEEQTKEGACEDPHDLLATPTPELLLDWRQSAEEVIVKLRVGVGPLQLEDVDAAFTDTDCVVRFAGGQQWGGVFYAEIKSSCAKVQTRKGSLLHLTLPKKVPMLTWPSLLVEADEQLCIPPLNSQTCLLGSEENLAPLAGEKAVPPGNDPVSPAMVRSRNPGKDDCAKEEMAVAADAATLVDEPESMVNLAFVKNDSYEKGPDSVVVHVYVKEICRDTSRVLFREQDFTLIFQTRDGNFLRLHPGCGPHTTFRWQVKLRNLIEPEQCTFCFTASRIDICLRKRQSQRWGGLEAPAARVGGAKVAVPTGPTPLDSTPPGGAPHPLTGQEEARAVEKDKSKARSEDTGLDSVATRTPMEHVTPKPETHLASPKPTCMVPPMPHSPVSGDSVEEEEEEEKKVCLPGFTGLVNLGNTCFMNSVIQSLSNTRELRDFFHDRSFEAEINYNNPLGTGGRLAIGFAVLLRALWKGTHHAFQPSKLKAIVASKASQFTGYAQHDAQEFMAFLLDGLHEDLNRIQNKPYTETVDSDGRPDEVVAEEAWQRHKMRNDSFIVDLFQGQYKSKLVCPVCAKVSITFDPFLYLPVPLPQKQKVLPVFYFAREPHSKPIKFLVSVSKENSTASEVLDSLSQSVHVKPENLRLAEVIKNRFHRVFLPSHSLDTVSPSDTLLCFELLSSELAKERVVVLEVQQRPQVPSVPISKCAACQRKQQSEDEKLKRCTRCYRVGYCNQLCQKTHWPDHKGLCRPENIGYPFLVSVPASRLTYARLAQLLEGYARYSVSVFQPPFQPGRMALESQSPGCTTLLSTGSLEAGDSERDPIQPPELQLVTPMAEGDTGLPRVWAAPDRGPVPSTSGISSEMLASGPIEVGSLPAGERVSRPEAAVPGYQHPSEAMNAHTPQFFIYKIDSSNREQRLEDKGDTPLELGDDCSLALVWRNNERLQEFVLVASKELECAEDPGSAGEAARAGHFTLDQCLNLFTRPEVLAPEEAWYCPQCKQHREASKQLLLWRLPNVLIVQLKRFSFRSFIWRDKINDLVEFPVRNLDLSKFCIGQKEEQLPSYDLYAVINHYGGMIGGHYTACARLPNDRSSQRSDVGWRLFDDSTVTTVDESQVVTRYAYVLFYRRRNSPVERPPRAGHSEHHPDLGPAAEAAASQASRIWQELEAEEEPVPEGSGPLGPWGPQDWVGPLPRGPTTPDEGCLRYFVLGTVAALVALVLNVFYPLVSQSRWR
Outline: (§1)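 Global-median-normalised Spectronaut label-free quantities were compared by unpaired t-test, and values are average log2 ratios of fragment over vehicle. Only proteins with ≥2 unique peptides were used. HEK293T lysate (495 µg per sample) was treated in triplicate with fragment at 200 µM or vehicle for 3 h and then with Biotin-Ahx-Ub-VS at 0.5 µM final for 1 h. Labelled DUBs were then NeutrAvidin-enriched, digested with LysC and trypsin, and run by diaPASEF LC-MS/MS.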

[2] = target: USP24 (UniProt Q9UPU5)
USP24, sequence (Q9UPU5 whole entry): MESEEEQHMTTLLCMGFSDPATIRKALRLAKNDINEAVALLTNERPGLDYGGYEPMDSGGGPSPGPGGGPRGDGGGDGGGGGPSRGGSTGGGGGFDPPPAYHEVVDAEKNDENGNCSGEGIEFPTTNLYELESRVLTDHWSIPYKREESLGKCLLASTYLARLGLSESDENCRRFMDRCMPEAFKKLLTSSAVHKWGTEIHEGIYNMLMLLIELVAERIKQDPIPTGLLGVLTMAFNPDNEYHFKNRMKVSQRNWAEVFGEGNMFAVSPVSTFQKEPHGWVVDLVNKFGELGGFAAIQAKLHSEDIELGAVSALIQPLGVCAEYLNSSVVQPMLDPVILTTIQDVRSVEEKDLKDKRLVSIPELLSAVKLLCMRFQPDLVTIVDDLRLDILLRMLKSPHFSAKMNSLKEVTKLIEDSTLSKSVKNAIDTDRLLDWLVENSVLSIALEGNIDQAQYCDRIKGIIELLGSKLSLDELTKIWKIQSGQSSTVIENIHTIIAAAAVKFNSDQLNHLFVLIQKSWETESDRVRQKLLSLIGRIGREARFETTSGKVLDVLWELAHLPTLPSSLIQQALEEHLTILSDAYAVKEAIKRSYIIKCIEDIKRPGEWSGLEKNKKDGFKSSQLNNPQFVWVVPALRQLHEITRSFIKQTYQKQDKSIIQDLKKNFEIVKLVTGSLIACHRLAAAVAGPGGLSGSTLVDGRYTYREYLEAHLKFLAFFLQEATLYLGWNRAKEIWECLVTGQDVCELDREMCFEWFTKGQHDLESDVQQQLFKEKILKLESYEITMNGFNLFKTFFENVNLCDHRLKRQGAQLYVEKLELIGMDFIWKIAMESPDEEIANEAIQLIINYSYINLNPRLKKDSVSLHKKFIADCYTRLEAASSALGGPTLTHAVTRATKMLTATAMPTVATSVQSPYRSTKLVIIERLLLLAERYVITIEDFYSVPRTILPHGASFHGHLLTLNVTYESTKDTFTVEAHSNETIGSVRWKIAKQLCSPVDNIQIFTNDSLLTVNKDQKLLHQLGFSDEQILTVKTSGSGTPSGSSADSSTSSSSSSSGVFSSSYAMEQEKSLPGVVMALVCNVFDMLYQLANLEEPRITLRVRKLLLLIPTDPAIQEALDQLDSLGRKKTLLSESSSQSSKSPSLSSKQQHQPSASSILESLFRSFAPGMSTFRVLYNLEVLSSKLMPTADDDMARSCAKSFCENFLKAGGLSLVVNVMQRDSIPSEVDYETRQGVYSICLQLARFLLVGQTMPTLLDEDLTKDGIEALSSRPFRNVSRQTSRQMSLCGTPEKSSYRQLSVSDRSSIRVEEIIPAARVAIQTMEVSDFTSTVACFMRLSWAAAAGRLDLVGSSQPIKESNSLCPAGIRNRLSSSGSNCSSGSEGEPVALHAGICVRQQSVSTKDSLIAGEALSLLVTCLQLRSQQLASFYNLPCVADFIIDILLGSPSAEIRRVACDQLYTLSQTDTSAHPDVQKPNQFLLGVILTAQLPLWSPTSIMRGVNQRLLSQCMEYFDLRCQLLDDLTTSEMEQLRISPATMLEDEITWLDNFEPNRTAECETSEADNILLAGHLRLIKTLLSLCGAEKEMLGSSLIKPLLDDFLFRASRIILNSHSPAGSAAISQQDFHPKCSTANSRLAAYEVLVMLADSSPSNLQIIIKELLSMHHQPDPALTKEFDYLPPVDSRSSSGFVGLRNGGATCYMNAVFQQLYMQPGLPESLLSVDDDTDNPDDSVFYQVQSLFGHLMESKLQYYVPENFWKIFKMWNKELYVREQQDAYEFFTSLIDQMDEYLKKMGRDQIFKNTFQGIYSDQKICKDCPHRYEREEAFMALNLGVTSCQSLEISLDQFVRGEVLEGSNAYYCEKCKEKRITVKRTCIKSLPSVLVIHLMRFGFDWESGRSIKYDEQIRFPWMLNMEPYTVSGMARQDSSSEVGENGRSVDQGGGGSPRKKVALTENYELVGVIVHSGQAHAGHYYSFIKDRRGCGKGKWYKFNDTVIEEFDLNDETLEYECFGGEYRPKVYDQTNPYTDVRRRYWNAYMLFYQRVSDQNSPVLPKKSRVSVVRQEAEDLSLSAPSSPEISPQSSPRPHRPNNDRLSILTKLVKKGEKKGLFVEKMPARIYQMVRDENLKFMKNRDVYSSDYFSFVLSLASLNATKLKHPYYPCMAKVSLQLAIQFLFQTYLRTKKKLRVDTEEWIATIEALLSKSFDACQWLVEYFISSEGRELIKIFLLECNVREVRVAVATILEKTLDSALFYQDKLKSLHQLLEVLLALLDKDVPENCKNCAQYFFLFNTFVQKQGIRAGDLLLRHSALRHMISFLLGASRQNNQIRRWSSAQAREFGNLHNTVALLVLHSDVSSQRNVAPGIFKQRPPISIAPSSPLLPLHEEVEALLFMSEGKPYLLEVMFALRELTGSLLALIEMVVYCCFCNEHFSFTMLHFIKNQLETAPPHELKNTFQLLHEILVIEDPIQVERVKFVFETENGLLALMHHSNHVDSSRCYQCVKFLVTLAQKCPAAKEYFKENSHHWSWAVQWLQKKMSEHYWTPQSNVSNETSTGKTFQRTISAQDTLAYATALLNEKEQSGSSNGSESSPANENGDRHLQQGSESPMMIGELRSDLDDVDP
Outline: as §1

[3] = target: T2, USP25 (UniProt Q9UHP3)
T2 sequence (whole entry): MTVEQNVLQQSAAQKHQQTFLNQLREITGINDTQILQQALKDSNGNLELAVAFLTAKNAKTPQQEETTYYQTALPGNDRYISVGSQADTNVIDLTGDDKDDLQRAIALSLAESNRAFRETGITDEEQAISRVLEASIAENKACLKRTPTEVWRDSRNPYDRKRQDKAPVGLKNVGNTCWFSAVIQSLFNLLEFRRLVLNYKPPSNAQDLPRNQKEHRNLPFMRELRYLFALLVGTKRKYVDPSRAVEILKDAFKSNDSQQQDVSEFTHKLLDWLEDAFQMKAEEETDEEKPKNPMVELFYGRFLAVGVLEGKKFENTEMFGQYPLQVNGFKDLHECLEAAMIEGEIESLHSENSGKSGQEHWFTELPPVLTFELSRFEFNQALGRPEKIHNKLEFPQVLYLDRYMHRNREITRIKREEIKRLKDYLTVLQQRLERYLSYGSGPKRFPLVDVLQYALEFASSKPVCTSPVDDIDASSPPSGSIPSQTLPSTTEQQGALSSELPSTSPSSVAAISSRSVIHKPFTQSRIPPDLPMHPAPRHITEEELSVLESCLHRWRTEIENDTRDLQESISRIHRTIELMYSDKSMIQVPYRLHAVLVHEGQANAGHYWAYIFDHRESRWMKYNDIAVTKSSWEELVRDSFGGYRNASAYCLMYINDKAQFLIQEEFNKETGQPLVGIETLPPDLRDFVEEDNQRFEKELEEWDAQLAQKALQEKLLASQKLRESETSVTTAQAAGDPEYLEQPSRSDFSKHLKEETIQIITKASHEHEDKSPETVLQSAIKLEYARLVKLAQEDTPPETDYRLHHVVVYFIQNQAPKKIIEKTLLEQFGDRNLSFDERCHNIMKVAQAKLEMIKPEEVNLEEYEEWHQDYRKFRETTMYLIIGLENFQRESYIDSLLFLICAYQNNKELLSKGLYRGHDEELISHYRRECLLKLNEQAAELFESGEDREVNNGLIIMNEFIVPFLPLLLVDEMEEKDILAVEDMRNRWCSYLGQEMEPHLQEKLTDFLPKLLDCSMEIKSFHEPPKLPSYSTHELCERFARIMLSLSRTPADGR
Outline: as §1

[4] = target: T3, USP28 (UniProt Q96RU2)
T3 sequence (whole entry): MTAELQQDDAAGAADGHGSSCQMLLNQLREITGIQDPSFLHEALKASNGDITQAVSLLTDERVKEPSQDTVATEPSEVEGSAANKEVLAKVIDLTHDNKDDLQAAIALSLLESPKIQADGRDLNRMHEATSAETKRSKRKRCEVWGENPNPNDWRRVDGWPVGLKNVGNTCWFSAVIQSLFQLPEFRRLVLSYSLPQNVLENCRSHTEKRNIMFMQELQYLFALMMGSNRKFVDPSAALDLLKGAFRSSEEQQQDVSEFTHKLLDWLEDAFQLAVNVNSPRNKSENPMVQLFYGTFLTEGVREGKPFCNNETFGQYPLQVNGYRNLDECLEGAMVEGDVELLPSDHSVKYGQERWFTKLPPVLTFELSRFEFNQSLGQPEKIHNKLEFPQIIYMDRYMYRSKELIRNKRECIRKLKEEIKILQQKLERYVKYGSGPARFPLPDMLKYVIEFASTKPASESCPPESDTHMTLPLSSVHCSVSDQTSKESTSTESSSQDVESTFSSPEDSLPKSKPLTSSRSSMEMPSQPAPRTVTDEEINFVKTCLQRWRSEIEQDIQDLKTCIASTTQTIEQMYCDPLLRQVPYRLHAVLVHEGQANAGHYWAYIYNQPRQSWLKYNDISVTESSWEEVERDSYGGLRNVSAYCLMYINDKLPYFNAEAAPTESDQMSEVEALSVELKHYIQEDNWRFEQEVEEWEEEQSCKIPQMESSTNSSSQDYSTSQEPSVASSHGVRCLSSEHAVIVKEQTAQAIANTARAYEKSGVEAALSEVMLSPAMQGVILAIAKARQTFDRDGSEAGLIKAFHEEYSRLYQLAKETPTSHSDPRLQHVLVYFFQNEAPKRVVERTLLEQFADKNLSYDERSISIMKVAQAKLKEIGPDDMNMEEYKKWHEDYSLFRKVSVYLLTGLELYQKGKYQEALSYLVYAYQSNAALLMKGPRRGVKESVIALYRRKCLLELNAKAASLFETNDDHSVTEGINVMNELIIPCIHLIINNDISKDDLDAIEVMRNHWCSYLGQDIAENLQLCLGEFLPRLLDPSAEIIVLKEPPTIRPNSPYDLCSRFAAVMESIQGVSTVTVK
Outline: as §1

Measured: log2 ratio of Biotin-Ahx-Ub-VS probe labelling

O=C(CCl)N1CCC(OCc2ccccc2F)CC1
inactive: [1] -0.0583 | [2] -0.486 | [3] -0.163 | [4] -0.161
